The campaign covered roughly 400,000 compounds. About 2,100 (0.53%) were called active. Not shown: some 14% with an inconclusive outcome. This is one part of a sample in which actives are shown more often than they occur. The rule behind the calls is not given here.

Our source for the Potency values is ChEMBL document CHEMBL1201862, “PubChem BioAssay data set” (2004).

Ataxin-2 (Homo sapiens), sequence (Q99700 whole entry): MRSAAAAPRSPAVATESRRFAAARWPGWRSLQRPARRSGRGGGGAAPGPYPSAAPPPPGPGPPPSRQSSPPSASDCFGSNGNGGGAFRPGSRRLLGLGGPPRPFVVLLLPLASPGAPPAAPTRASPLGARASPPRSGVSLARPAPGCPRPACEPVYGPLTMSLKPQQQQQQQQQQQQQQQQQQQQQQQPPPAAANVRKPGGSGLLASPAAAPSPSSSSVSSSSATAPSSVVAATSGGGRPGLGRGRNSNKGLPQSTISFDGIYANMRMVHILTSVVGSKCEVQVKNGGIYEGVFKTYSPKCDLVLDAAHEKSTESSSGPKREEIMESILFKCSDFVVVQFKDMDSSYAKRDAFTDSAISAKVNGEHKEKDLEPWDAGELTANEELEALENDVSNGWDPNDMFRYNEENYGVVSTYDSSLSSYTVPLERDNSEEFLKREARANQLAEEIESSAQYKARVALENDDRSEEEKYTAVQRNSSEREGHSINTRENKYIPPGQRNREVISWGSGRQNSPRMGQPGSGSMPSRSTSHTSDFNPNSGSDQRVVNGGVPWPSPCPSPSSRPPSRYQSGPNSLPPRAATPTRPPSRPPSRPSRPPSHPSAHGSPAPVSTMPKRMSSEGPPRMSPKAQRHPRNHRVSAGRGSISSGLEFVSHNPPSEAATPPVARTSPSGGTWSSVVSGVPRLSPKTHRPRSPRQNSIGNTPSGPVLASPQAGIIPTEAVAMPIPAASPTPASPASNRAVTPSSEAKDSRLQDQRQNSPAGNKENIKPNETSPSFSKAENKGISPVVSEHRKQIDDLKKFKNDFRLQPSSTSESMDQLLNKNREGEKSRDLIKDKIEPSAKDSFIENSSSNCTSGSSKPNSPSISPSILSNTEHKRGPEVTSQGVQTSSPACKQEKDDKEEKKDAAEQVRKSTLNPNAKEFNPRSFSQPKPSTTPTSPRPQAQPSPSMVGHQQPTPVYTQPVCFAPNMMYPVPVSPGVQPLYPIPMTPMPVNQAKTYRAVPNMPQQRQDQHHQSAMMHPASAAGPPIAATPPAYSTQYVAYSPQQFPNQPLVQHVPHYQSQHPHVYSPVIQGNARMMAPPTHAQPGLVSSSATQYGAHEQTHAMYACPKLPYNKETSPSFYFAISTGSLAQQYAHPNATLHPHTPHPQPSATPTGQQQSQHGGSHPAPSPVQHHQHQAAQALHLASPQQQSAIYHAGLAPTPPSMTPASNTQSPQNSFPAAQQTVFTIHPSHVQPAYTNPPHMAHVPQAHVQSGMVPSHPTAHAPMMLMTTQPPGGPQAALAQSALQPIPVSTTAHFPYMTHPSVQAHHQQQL

The assay has as its target Ataxin-2 (Homo sapiens) (UniProt Q99700). The assay can be described thus: qHTS for Inhibitors of ATXN expression. It counts as functional.
Consider `COc1ccc2[nH]c(SCC(=O)NC(C)c3ccccc3)nc2c1` (stereo not given), for which the Potency result was “inactive”.
As for `COC(=O)c1cc(S(=O)(=O)N2CCN(Cc3ccccc3)CC2)cn1C`, the entry is “inactive”; as for `CCC(C)(C)n1nnnc1C(c1ccc(F)cc1)N1CCC(C(N)=O)CC1` (stereo not given), “inactive”; as for `CCOc1ccc(/C=C/C(=O)c2cc(Br)ccc(=O)c2O)cc1`, 22.4 µM (active).
With `Nc1cc2sc(-c3ccc(C(=O)O)cc3)nc2cc1Cl` the entry was “inactive”; with `Cc1c(NC(=O)Nc2ccc(Cl)c(Cl)c2)sc(=S)n1C`, 39.8 µM (active).
As for `O=C(/C=C/c1cn(CC(O)CN2CCCCC2)c2ccccc12)c1ccccc1` (stereo not given), the Potency result was “inactive”.
With `COC(=O)c1ccc(NC(=O)c2cccc(N3C(=O)C4C5C=CC(C6CC56)C4C3=O)c2)cc1` (stereo not given) the figure was 39.8 µM (active).
As for `CCN(CC)C(=O)C1=C(C)N(Cc2ccc(C(C)(C)C)cc2)C(=O)C(CC(=O)NCc2cccc3ccccc23)C1` (stereo not given), the Potency is 25.1 µM (active).
`O=C(O)c1c2c(nc3ccc(Cl)cc13)CCC2`: the Potency entry is “inactive”.
With `Cc1ccc(S(=O)(=O)N2CCOCC2)cc1C(=O)N1C(=O)c2cccc(N)c2C1=O` the entry was “inactive”; with `COc1ccc(CC(=O)NC2CCCc3ccccc32)cc1` (stereo not given), “inactive”.
With `CCCCCCN1C=C/C(=C\C=C(C#N)C#N)c2ccccc21` the figure was 20 µM (active); with `O=C1c2[nH]nc(-c3ccc(F)cc3)c2C(c2ccccc2F)N1c1ccccc1` (stereo not given), 22.4 µM (active).
As for `COc1ccccc1CNc1nc(NCC2CC2)nc2ccsc12`, the Potency was 15.8 µM (active).
Take `CCC(C)NCC(=O)Nc1ccc(-c2nc3cc(NC(=O)CNC(C)CC)ccc3o2)cc1` (stereo not given): the Potency is 22.4 µM (active).
Take `COCCNC(=O)c1nn2c(C(F)(F)F)cc(-c3ccccc3)nc2c1Cl`: the Potency result is “inactive”.
As for `COc1cccc(Cn2c(=O)c3ccccc3n3nc(C)cc23)c1`, the Potency entry was “inactive”.
As to `COc1ccccc1/C=C/C=C1\Oc2c(ccc(O)c2CN(C)C)C1=O`, the Potency entry is “inactive”.
As for `CN(C)c1ccc(/C=C/c2nc(O)c3ccccc3n2)cc1`, the entry is “inactive”; as for `COc1cc(/C=C(\C#N)c2nc3ccccc3[nH]2)cc(Br)c1OCc1ccccc1`, “inactive”.
For the compound `COc1ccc(Nc2cc(C(=O)NCCCN(C)Cc3ccccc3)c3ccccc3n2)c(OC)c1`, the Potency was 14.1 µM (active).
With `COc1ccccc1N(CC(=O)NC1CCCC1)C(=O)CCC(=O)Nc1ccccn1` the entry was “inactive”.
As for `Clc1ccc(/C=N/N2CCN(Cc3ccccc3)CC2)cc1`, the entry is “inactive”.
With `Cc1cccc(C2=NN(c3ccc(Br)cc3)[C@@H](C(=O)N3CCOC3=O)[C@@H]2c2ccccc2)c1`, the Potency entry was “inactive”.
With `O=[N+]([O-])c1c(Nc2ccc(O)cc2)cc(Cl)c2nonc12` the figure was 2.24 µM (active).
For the compound `CCC(=O)Nc1ccc(NC(=O)CSc2nnnn2Cc2ccccc2)cc1C`, the Potency result was “inactive”.
`CC(C)CN=C(S)N1CCN(c2nc3ccccc3s2)CC1`: the Potency entry was “inactive”.
With `C[C@H](NC(=O)c1[nH]cnc1C(=O)N[C@@H](Cc1ccccc1)C(=O)OC(C)(C)C)C(=O)OC(C)(C)C` the figure was 39.8 µM (active); with `COc1ccc(Cl)cc1NC(=O)C(OC)c1ccccc1` (stereo not given), “inactive”.
With `CCN(C(=O)COC(=O)CCS(=O)(=O)c1ccccc1)c1c(N)n(Cc2ccccc2)c(=O)[nH]c1=O` the entry was “inactive”; with `O=C(O)C1Sc2nc(O)sc2C2c3ccc(O)cc3OC(=O)C12` (stereo not given), “inactive”; with `COc1ccc(Cl)cc1NC(=O)CN(c1cc(C)cc(C)c1)S(=O)(=O)c1c(C)n[nH]c1C`, 35.5 µM (active).
In the case of `CCN(Cc1ccncc1)C(=S)Nc1ccccc1C`, the Potency entry was “inactive”.
Consider `O=C(CCl)N1CCCC1c1ccc2c(c1)OCCO2` (stereo not given), for which the Potency is 35.5 µM (active).
For `COc1cc2nc(CN3CCN(S(=O)(=O)c4ccc(C)c(C)c4)CC3)nc(O)c2cc1OC`, the Potency entry is “inactive”.
Consider `COC(=O)C1=CN(Cc2ccc(OC)c(OC)c2)C=C(C(=O)OC)C1c1cccs1`, for which the Potency entry was “inactive”.
With `O=C(CSc1nnc2ccc(-c3ccccn3)nn12)Nc1cccc(F)c1` the entry was “inactive”.
As to `Cc1nnc(Sc2cc(NCCCO)c([N+](=O)[O-])c3nonc23)s1`, the Potency was 21.2 µM (active).
For the compound `Cc1cc(C)c(S(=O)(=O)Nc2cccc(C(=O)O)c2)cc1S(=O)(=O)Nc1cccc(C(=O)O)c1`, the Potency entry was “inactive”.
Consider `COc1ccc(-c2nc3ccc(C)cn3c2CC(C)(C)C)cc1OC`, for which the Potency was 12.6 µM (active).
As for `Cc1csc(Nc2ccc(Cl)cc2)[n+]1-c1ccc(Cl)cc1`, the entry is “inactive”; as for `Cc1cccn2c(=O)c3cc(C(=O)NCc4ccccc4)c(=N)n(CCOCCO)c3nc12`, “inactive”; as for `COC(=O)c1sc2nc3c(c(-c4cccs4)c2c1N)CCCC3`, “inactive”.
Turning to `COc1cccc(NC(=O)CSc2nc3ccc(NC(=O)c4ccco4)cc3s2)c1`, the Potency is 35.5 µM (active).
`O=C(Cc1nc2ccccc2nc1O)c1ccccc1`: the Potency entry was “inactive”.
Turning to `O=C(C1CCN(c2ncnc3c2nc2n3CCCCC2)CC1)N1CCN(c2ccc(F)cc2)CC1`, the Potency is 22.4 µM (active).
As for `Cc1ccc(Nc2nc(N)nc(CCl)n2)c(C)c1`, the Potency was 14.1 µM (active).
Turning to `CNc1ccc(Br)cc(C(=O)/C=C/c2cc(OC)ccc2OC)c1=O`, the Potency is 39.8 µM (active).
With `C/C(=N\NC(=O)CSCc1ccc([N+](=O)[O-])cc1)c1ccccc1` the entry was “inactive”; with `Cn1c(N)nc2nc(CCc3ccccc3)c(O)nc2c1=O`, “inactive”.
Turning to `O=C(Oc1c(CN2CCOCC2)cc(Cl)c2cccnc12)c1ccccc1F`, the Potency result was “inactive”.
For `COc1ccc2c(c1)c(=O)oc1cc(O)ccc12`, the Potency result is “inactive”.
With `CC(C)c1ccc(C2C(C#N)=C(N)Oc3c2oc(CO)cc3=O)cc1` (stereo not given) the entry was “inactive”.
Take `O=C(CCn1cnc2onc(-c3ccc(F)cc3)c2c1=O)Nc1cccc(C(F)(F)F)c1`: the Potency was 20 µM (active).
